# Bioassay records deposited in PubChem BioAssay by The Scripps Research Institute Molecular Screening Center.
# UHRF1 MBD2 ctr = blocks human UHRF1 binding to methylated DNA; Q96T88; UHRF1 binding to methylated oligo, TR-FRET; inhibition, % at 4.4 µM; 370,000 compounds, 0.75% hits; AID 687016; in the data active means inhibition above about 21%;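 further: UHRF1 SRA domain binding a hemimethylated CpG hairpin DNA probe; 0% = median of test compound wells and 100% = reference inhibitor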
# TCR CD3 inh = blocks the human TCR-CD3 interaction. AID 651800. 360,000 compounds, 0.37% hits. TAMRA-labeled TCR probe fluorescence, biochemical. inhibition, % at 9.4 µM; in the data active means inhibition above about 19%;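 further: recombinant mutant TCR 2C K166C tagged with TAMRA read by polarization; 0% = receptor in buffer alone and 100% = receptor with positive control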
# MBD2 inh = MBD2-methylated oligo binding inhibition; 370,000 compounds, 0.31% hits; inhibition, % at 4.4 µM; Q9UBB5; TR-FRET, MBD2 binding to methylated oligonucleotide; in the data active means inhibition above about 13%
# Target sequence (Q9UBB5 whole entry, looked up): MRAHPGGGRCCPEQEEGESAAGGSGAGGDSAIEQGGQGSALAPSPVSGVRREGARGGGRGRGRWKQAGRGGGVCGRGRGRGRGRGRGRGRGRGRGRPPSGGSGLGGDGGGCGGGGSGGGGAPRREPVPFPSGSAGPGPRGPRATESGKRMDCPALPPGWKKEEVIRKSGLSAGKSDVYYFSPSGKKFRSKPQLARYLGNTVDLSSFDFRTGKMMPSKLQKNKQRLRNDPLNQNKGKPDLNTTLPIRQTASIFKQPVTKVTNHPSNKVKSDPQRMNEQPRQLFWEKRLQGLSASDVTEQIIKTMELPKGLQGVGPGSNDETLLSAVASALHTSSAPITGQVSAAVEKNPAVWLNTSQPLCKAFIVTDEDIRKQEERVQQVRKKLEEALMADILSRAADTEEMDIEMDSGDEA
# LEDGF integ inh = blocks HIV-1 LEDGF/p75-dependent DNA integration; inhibition, % at 3.7 µM; TR-FRET IN-LEDGF/p75 DNA integration, Eu/Cy5; 370,000 compounds, 0.64% hits;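 active means inhibition above the screen-wide mean plus 3 SD, cut at about 13% in these data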;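 further: signal is the Cy5 over europium emission ratio at 671 and 618 nm; 0% = plate median of compound wells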
# Rin1 Abl inh = inhibitors of human Rin1-Abl protein interaction | 360,000 compounds, 0.4% hits | inhibition, % at 7.35 µM | TR-FRET Rin1/Abl binding, biochemical; in the data active means inhibition above about 5%, passing the limit was not always enough
# IN multimer up = counter-screen for LEDGF/p75 integration inhibitors: HIV-1 integrase multimerization activators; shares compounds with LEDGF integ inh; TR-FRET HIV-1 integrase multimerization, biochemical; activation, % at 7.7 µM; 2,000 compounds, 17% hits; in the data active means activation above about 8.9%
# TRFRET interf = counter-screen for LEDGF/p75 integration inhibitors: TR-FRET optical interference; 2,000 tested, under 10 active; shares compounds with LEDGF integ inh; inhibition, % at 7.7 µM; TR-FRET optical interference counterscreen, HIV-1 IN multimerization; AID 1053135;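 active means inhibition above the mean over all tested compounds plus 3 SD, which no compound reached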;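 further: 0% = integrase with antibodies and DMSO and 100% = antibodies without integrase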
# LEDGF integ conf = confirmation of HIV-1 LEDGF/p75-dependent integration inhibitors; 2,000 compounds, 36% hits; TR-FRET LEDGF/p75-dependent HIV-1 integration, biochemical; shares compounds with LEDGF integ inh; AID 1053136; inhibition, % at 3.7 µM; in the data active means inhibition above about 14%
# * marks the source's active call; other numbers are inactive results; · = no result shown. Compounds with a hit are over-represented: about 2% of the library has one in this group of screens.
SMILES,UHRF1 MBD2 ctr,TCR CD3 inh,MBD2 inh,LEDGF integ inh,Rin1 Abl inh,IN multimer up,TRFRET interf,LEDGF integ conf
Cc1ccc(C)c(-n2c3nc(=O)[nH]c(=O)c-3cc3cc([N+](=O)[O-])ccc32)c1,10,-7,-4,21*,-2,-3,10,21*
COC(=O)c1ccc2nc(-c3ccc(C)cc3)c(Cc3ccccc3)n2c1,10,1,3,14*,·,9,-28,-2
O=C(Nc1ccc(F)cc1)C(c1cc2ccccc2o1)N1CCN(CC(=O)N2CCCC2)CC1 (stereo not drawn),-3,4,-2,4,·,·,·,·
O=C1C=C(C#Cc2ccccc2)C[C@@H](c2ccc(F)cc2)C1,2,-2,-3,2,1,·,·,·
Cc1ccc(C(=O)NNC(=O)C2CCN(c3nccc(C)n3)CC2)cc1,4,5,4,18*,1,0,-1,-6
O=C1CC(c2ccco2)CC(O)=C1C=Nc1cc(Cl)cc(Cl)c1 (stereo not drawn),33*,11,8,45*,-4,0,2,0
CSC1=NC2C(N1)N(C)C(=O)N2C (stereo not drawn),-1,-5,1,35*,-2,0,2,-2
Cc1ccc(N2C(=O)/C(=C/c3ccco3)SC2=S)cc1,11,10,2,19*,-1,0,0,11
Cc1cc(CC(=O)O)c2oc(-c3ccoc3)cc(=O)c2c1,25*,9,4,15*,·,5,-25,29*
COC(=O)[C@]12C[C@H](CC(=O)N3CCN(C(=O)C4CC4)CC3)C(=O)N(Cc3cccc4ccccc34)C1=C[C@H](COCc1ccccc1)O[C@@H]2C,1,·,0,4,·,·,·,·
CCOC(=O)c1cccc(NC(=O)c2cc3ccccc3o2)c1,-2,1,5,5,1,·,·,·
COc1ccc(-c2cnc3c(NC=O)cc(-c4ccoc4)cn23)cc1OC,-6,2,-6,28*,-1,-1,3,5
COCCN1C(=O)N[C@@H](c2cccc(F)c2)C(C(=O)OC)=C1C,-3,3,-2,29*,1,1,-7,-5
CC(C)(C)NC(=O)CN(Cc1ccc2c(c1)OCO2)C(=O)CNS(=O)(=O)c1ccccc1,0,-6,3,-4,-1,·,·,·
COC(=O)[C@]12CCCCC=C1N(CCc1ccc(OC)c(OC)c1)C(=O)[C@H](CC(=O)NCCCCc1ccccc1)C2,1,2,0,2,·,·,·,·
COCc1cc(C)nc(OCC(=O)N/N=C/c2ccc(C)cc2)c1C#N,0,-4,-1,-2,0,·,·,·
CN1c2ccccc2C(C)(C)C12C=Nc1c(cc(N3CCOCC3)c3ccccc13)O2 (stereo not drawn),8,4,-7,14*,3,2,-6,-1
CCNC(=S)N(Cc1ccccc1)Cc1nc2ccccc2c(=O)[nH]1,4,-3,5,70*,2,5,-25,-4
COC(=O)c1ccc2nc(-c3ccc(F)cc3)c(Cc3ccccc3OC)n2c1,17,-2,4,-1,·,·,·,·
NC(=O)c1sc2nc3c(c(-c4ccco4)c2c1N)CCCC3,2,-8,-2,-3,-3,·,·,·
COc1ccc(CNC(=O)c2ccc(-n3cncn3)c3ccoc23)cc1OC,7,3,4,-2,0,·,·,·
O=c1[nH]c(-c2ccccc2)nn1-c1ccc(Br)cc1Br,-3,-6,2,26*,1,1,-4,5
Cc1ccccc1CS(=O)(=O)Cc1ccc(C(=O)Nc2cccc(Cl)c2F)o1,0,·,-9,0,·,·,·,·
CC(C)C[C@@H](CN)NC(=O)c1nc[nH]c1C(=O)N[C@@H](C)C(=O)CNC[C@H](C)NC(=O)c1nc[nH]c1C(=O)N[C@@H](CC(=O)O)C(=O)O,15,-1,7,-2,0,·,·,·
COc1c2occc2cc2ccc(=O)oc12,-3,7,-1,0,-2,·,·,·
SMILES,UHRF1 MBD2 ctr,TCR CD3 inh,MBD2 inh,LEDGF integ inh,Rin1 Abl inh,IN multimer up,TRFRET interf,LEDGF integ conf
C=CCc1c(C)nc(-c2ccccc2)nc1N/N=C/c1ccccc1,-4,6,2,53*,3,-1,5,25*
COc1c(-c2ccc(O)c(O)c2)oc2cc(O)cc(O)c2c1=O,-1,16,-2,16*,0,9.3*,-33,72*
COC(=O)[C@]12C[C@H](CC(=O)NCCCN3CCCC3=O)C(=O)N(Cc3ccc4c(c3)OCO4)C1=C[C@H](C(C)(C)C)O[C@@H]2C,-1,6,-3,-2,·,·,·,·
N#CC(CC(=O)OCc1ccccc1)NC(=O)OCc1ccccc1 (stereo not drawn),0,-3,1,33*,-5,-1,6,-3
CCCn1c2ccccc2c2nnc(SCCN3CCOCC3)nc21,-7,2,-9,20*,-5,-2,8,5
COc1ccc2nc(NC(=O)c3ccccc3F)sc2c1,-1,7,-4,16*,0,1,-3,-2
CC(Oc1ccccc1Cl)C(=O)Nc1ccc(S(=O)(=O)N2CCN(C)CC2)cc1 (stereo not drawn),-7,-1,-3,3,0,·,·,·
COc1ccc(OC)c(/C=C/c2ccnc3ccccc23)c1,4,0,-3,25*,1,1,-4,-10
Cn1nc(C(C)(C)C)cc1C(=O)N1CCCC(c2cc(C(=O)Nc3ccccc3Cl)no2)C1 (stereo not drawn),2,-8,1,-5,-3,·,·,·
CN(C)c1ccc(N/C=C/C(=O)C(C)(C)C)cc1,13,13,-1,25*,-2,12*,-43,1
Cc1cc(-c2cc(C)c(N)cc2C)c(C)cc1N,1,10,1,14*,0,2,-10,1
CCCC(=O)N(Cc1cc(=O)[nH]c2ccccc12)c1ccc(C)cc1C,2,-1,7,4,2,·,·,·
O=C1CC(c2ccccc2)c2cccc(F)c21 (stereo not drawn),-1,-2,-1,3,1,·,·,·
S=C(Nc1ccc2nsnc2c1)N1CCCCC1,6,3,-5,17*,-1,1,-2,5
Cc1cccc(CNc2ncnc3ccc(-c4ccc5c(c4)OCO5)cc23)c1,-6,5,-6,15*,3,0,0,-10
Cc1ccc(S(=O)(=O)Nc2ccc(O)c3ccccc23)c(C)c1,-5,-5,-9,14*,5,4,-14,2
CNC(=O)c1ccccc1NC(=O)C1CC(=O)N(C(C)C)C1 (stereo not drawn),0,11,-4,0,3,·,·,·
